Here are results for 97 compounds from PubChem BioAssay AID624297 (National Center for Advancing Translational Sciences (NCATS), 2012).

Several values for one entry are separate records, joined by “and”; a condition that tells them apart may be missing. Equal entries are not always repeated. About 6,200 (1.8%) of roughly 340,000 compounds were called active. Entries that show only a call come without a potency. Another 10% or so got no clear call; they are omitted. Many of the other results were omitted from the sample, so actives are more common in it than they were. Values without a mark were called inactive. Calls follow the shape of the dose curve; as a rule, active = well fitted activation curve with a large enough effect; inconclusive = small, poorly fitted or top-dose-only effect; inactive = no such curve, though single readings can be large or run the other way.
Potency is read from the fitted curve at half-maximal effect.

The test in a line: A quantitative high throughput screen for small molecules that induce DNA re-replication in SW480 colon adenocarcinoma cells. Also: nearly all actives have a fitted effect of over 55% in size. The note with it: Hoechst DNA content imaging, 48 h; series mostly up to 46.1 µM. The gist of the method: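 Readout is total intensity of Hoechst-stained nuclei, excited at 405 nm and collected at 500-530 nm. Compound treatment lasted 48 hr at 37 C in 5% CO2 before staining.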
`CC(Sc1nncn1C)C(=O)NCCC1=CCCCC1` (configuration not stated): the Potency result is “inactive”.
Still for that read-out and setting: next, `O=C(C1CCN(Cc2ccc(Cl)cc2)CC1)N1CCN(Cc2ccc3c(c2)OCO3)CC1`: “inactive”; `Cn1cc(C(=O)c2ccc(Cl)cc2Cl)cc1C(=O)NN`: “inactive”; `Cc1c(C(=O)N2CCCc3ccccc32)sc2nc(-c3ccccc3)cn12`: “inactive”.
The same measure, in the same setting: with `Cc1nc(N2CCOCC2)nc2c1CCCC2` the entry was “inactive”.
In the case of `Cc1ccc(-c2csc(C(C#N)=C(O)CN3CCN(C(=O)c4ccco4)CC3)n2)cc1`, the Potency entry was “inactive”.
As for `CCCCCCSc1ccc([C@@H]2[C@H]3C(=O)N(CC)C(=O)[C@H]3[C@]3(C(=O)OC)CCCCN23)cc1`, the Potency entry is “inactive”.
Still for that read-out and setting: with `COc1cccc(N2CCN(CC(=O)Nc3ccnn3C3CCCC3)CC2)c1` the entry was “inactive”; with `COc1ccc(CS(=O)/C(Cl)=C(/Cl)C(=O)Nc2ccc(OC)nc2)cc1` (configuration not stated), 0.259 µM (active); with `COc1cc(OC)cc(-c2c(C#Cc3ccsc3)c3cc(-c4ccc(OC)cc4F)ccc3n2C)c1`, “inactive”.
Still for that read-out and setting: next, `O=C(CSc1ncn[nH]1)Nc1ccc(Br)cc1Br`: “inactive”.
Same read-out and setting: with `CC1(C)C(=O)CCC2(C)C1=CCC1C2C(=O)CC2(C)C1CCC2(O)C(=O)CO` (configuration not stated) the entry was “inactive”; with `Cc1ccccc1N1CCN(C(=O)c2cccnc2)CC1`, “inactive”.
For `CCOc1ccc2ccccc2c1/C=N/NC(=O)c1c(C)cc(C)[nH]c1=O`, the Potency is 23.1 µM (active).
Take `NS(=O)(=O)c1ccc(NC(=O)COC(=O)c2c3c(nc4ccccc24)/C(=C\c2ccc4c(c2)OCO4)CCC3)cc1`: the Potency is 7.31 µM (active) and 11.6 µM (active).
The same measure, in the same setting: with `Cc1ccc2c(c1)C1C[N+](C)(CC(=O)c3ccccc3)CCC1N2C(=O)c1ccccc1Cl` (configuration not stated) the entry was “inactive”.
Still for that read-out and setting: with `Cc1cccc(Nc2nc3c(S(=O)(=O)c4ccccc4)nnn3c3ccccc23)c1C` the entry was “inactive”.
Regarding `Cc1ccc(SCC(=O)N2CCN(c3ccc(F)cc3)CC2)cc1`, the re-replication activation is 2.77% [at 1.84 µM].
With `CCN1CCC(O)(/C=C/c2ccc(C)cc2)C(C(=O)/C=C/c2ccc(C)cc2)C1` (configuration not stated), the Potency entry is “inactive”.
Still for that read-out and setting: with `Cc1ccc(S(=O)(=O)NCC(=O)NNC(=O)c2ccc(Br)cc2)cc1C` the entry was “inactive”; with `O=C(Nc1cccc2cccnc12)c1cccc(Cl)c1`, “inactive”; with `O=C(CSc1ncnc2sccc12)NC1CCS(=O)(=O)C1` (configuration not stated), “inactive”.
On the same count and under the same terms, next, `O=C(c1[nH]ncc1-c1ccc(Cl)cc1)C1CO1` (configuration not stated): 16.4 µM (active).
Still for that read-out and setting: next, `CNc1nc(-c2ccccc2)cc(-c2ccccc2)n1`: “inactive”.
`CN(C(=O)c1cccc(NC(=O)Cc2ccc(NC(=O)C3CCN(C(=O)C4CCCCC4)CC3)cc2)c1)C1CCC1`: the re-replication activation was 10.8% [at 9.22 µM].
With `O=[N+]([O-])c1ccccc1S(=O)(=O)Nc1cccc2cccnc12`, the Potency was 13 µM (active).
Same read-out and setting: next, `Cc1cc(C)nc(SCC(=O)N(C)C)n1`: “inactive”; `O=C(NCCC1CCCCN1S(=O)(=O)c1ccc(F)cc1)C(=O)NC1CC1` (configuration not stated): “inactive”.
As to `CCOC(=O)c1sc(NC(=O)CSc2nc(C)cc(C(F)(F)F)n2)c(C#N)c1C`, the Potency result was “inactive”.
For the compound `COc1cccc(CNC(C)C(=O)Nc2ccc(S(=O)(=O)N3CCCC3)cc2)c1` (configuration not stated), the Potency entry was “inactive”.
Still for that read-out and setting: next, `O=C(c1cnccn1)N1CCN(S(=O)(=O)c2cccc(Cl)c2)CC1`: “inactive”; `COc1ccc2c(c1)c(=Cc1ccc(N(C)C)cc1)c1cc(-c3ccccc3)[n+](C)n12`: “inactive”; `CCOC(=O)c1c(C)[nH]c2c1-c1ccccc1C(=O)C2=O`: 5.17 µM (active).
Still for that read-out and setting: next, `NNC(=O)c1ccc(Cl)cc1Cl`: “inactive”.
Still for that read-out and setting: with `Cc1ccc(C2=Nc3c(ccc4ccccc34)C(c3ccncc3)=NN2)cc1` the figure was 18.4 µM (active); with `NC(CSC1(c2ccccc2)c2ccccc2-c2ccccc21)C(=O)O` (configuration not stated), “inactive”.
Regarding `CC(NC(=O)C(=O)N/N=C/c1ccc(Cl)cc1)c1ccccc1` (configuration not stated), the Potency entry is “inactive”.
Same read-out and setting: with `COc1ccc(CNc2nc(NCc3ccc(OC)cc3)c3ncn(C4CCCC4)c3n2)cc1` the figure was 4.61 µM (active); with `COc1cc(NC(=O)c2[nH]cnc2C(N)=O)cc(C(=O)Nc2cccc(C(F)(F)F)c2)c1`, “inactive”; with `COCC(=O)N(C)[C@H]1C[C@H]2c3cc(Oc4ccccc4C)ccc3CCN2C(=O)[C@H]1[C@H](C)O`, “inactive”.
The same measure, in the same setting: next, `Cc1nc(N)sc1-c1ccccc1`: “inactive”; `CN(C(=O)c1cccc(NC(=O)Cc2ccc([N+](=O)[O-])cc2)c1)C1CCC1`: “inactive”; `O=C(N/N=C/c1c[nH]c2ccccc12)c1ccccc1O`: “inactive”.
On the same count and under the same terms, with `CCCn1nc(NC(=O)C(C)C)c2cc3cc(OC)ccc3nc21` the figure was 9.2 µM (active); with `Cc1nnnn1/C(=C\c1ccccc1)C(=O)OCC(=O)N1CC2(C)CC1CC(C)(C)C2` (configuration not stated), 18.4 µM (active); with `CCC(C)c1ccc(NC(=O)COC(=O)C2CCCC2)cc1` (configuration not stated), “inactive”.
As for `O=C(c1cccnc1)N(Cc1ccccc1)C(=O)c1cccnc1`, the Potency result is “inactive”.
The same measure, in the same setting: next, `Cc1cc(C(=O)N/N=C/c2ccc(N3CCOCC3)cc2)c(C)o1`: “inactive”; `C#CCOCCOCCOCCNc1nc(N2CCN(C(=O)[C@H](CO)n3cc([C@@H](N)C(C)C)nn3)CC2)nc(N2CCN(C(=O)[C@H](CCC(=O)O)n3cc([C@@H](N)[C@H](C)CC)nn3)CC2)n1`: “inactive”; `O=C(NC(Nc1nc2ccc([N+](=O)[O-])cc2s1)(C(F)(F)F)C(F)(F)F)c1ccccc1`: 20.6 µM (active).
For `Cc1ccc(S(=O)(=O)N2CCCCC2)cc1C(=O)N1CCN(CCO)CC1`, the Potency entry is “inactive”.
On to `COc1cccc(NC(=O)CN(C)CC(=O)c2c(N)n(Cc3ccccc3)c(=O)n(C)c2=O)c1`, for which the Potency entry is “inactive”.
Turning to `CC1=C(C)CC(C(=O)NNC(=O)c2csc3c2CCC(C(C)(C)C)C3)C(C(=O)O)C1` (configuration not stated), the Potency is 29.1 µM (active).
For the compound `COc1ccccc1N1CCN(CC(=O)NC(=O)NCc2ccco2)CC1`, the Potency was 5.8 µM (active).
Same read-out and setting: with `CS(=O)(=O)c1ccc(C(=O)NNC(=O)c2cccs2)cc1` the entry was “inactive”.
Regarding `Cc1ccc(S(=O)(=O)N2CCN(C(=O)Cn3c(=O)cnc4ccccc43)CC2)c(C)c1`, the Potency result was “inactive”.
Same read-out and setting: next, `CCOC(=O)c1c(S(=O)(=O)Nc2cccc(Cl)c2)c(C)n(C)c1C`: 8.2 µM (active).
Consider `CCOC(=O)N(Cc1ccccc1)C1CC1`, for which the Potency entry was “inactive”.
For `CCOc1cccc(-n2nnnc2-c2ccc(OC)cc2)c1`, the Potency is 13 µM (active).
The same measure, in the same setting: with `CCC(=O)NC(=S)Nc1ccc(NC(=O)c2ccco2)c(Cl)c1` the entry was “inactive”; with `CCCCNS(=O)(=O)CCNCc1ccccc1OC`, “inactive”.
Turning to `CC1(C)C[C@H]2C3=CCC4[C@@]5(C)CC[C@H](O)[C@](C)(CO)C5CC[C@@]4(C)[C@]3(C)C[C@@H](O)[C@@]2(CO)[C@@H](O)[C@@H]1O` (some centres not stated), the Potency result was “inactive”.
Still for that read-out and setting: with `Cc1ccccc1NC(=O)c1cc(S(=O)(=O)Nc2cccc(C(=O)O)c2)ccc1Cl` the entry was “inactive”.
In the case of `Cc1cc([N+](=O)[O-])c(=O)[nH]c1C`, the Potency result is “inactive”.
Same read-out and setting: next, `Cc1ccc(S(=O)(=O)N2CCN(C(=O)CN3C(=O)NC(C)(c4ccc(Cl)cc4)C3=O)CC2)c(C)c1` (configuration not stated): “inactive”; `COc1cc(/C=C/CNC[C@H]2O[C@@H](n3cnc(C(N)=O)n3)[C@H](O)[C@@H]2O)ccc1O`: “inactive”; `CCN(CC(=O)Nc1c(F)cccc1F)C(=O)Cc1cccs1`: “inactive”.
In the case of `CCOC(=O)c1c(C)[nH]c(C)c1S(=O)(=O)N(C)CC(=O)Nc1ccccc1C`, the Potency result was “inactive”.
Still for that read-out and setting: next, `Cc1ccn(CCC(=O)N2c3ccccc3CC2C)n1` (configuration not stated): “inactive”; `Cc1cc(N/N=C\c2ccc(Br)cc2)nc(-n2nc(C)cc2C)n1`: 8.2 µM (active).
With `COc1ccc(C(=O)N2CC3(C)CC2CC(C)(C)C3)cc1OC` (configuration not stated), the Potency entry was “inactive”.
Take `CCOC(=O)C(CO)NC(=O)C1(NC(C)=O)CCCC1` (configuration not stated): the Potency result was “inactive”.
Consider `NC1=NOC(=O)C1C1CCCCC1` (configuration not stated), for which the Potency entry is “inactive”.
Still for that read-out and setting: with `N#Cc1cccc(NC(=O)COC(=O)c2ccccc2C(=O)c2ccc(Cl)c([N+](=O)[O-])c2)c1` the entry was “inactive”; with `CCC(=O)c1ccc(OCC(=O)Nc2ccc3nc(C)sc3c2)cc1`, “inactive”; with `COC(=O)c1cc(N2CCNCC2)nc2ccccc12`, 10.3 µM (active).
Same read-out and setting: next, `COc1ccc(-c2cc(C(F)(F)F)nc(NCc3cccnc3)n2)cc1`: “inactive”.
Still for that read-out and setting: with `COc1ccc(C(CNC(=O)c2cc(S(=O)(=O)Nc3cccc(C)c3)ccc2C)N2CCCC2)cc1` (configuration not stated) the entry was “inactive”; with `CC[C@@]1(C(=O)OC)N[C@H](CN(C)C(C)=O)[C@@H]2C(=O)N(C)C(=O)[C@@H]21`, “inactive”.
Regarding `COc1ccc(S(=O)(=O)N(C)C[C@H]2Oc3c(NC(=O)Nc4ccc5c(c4)OCO5)cccc3C(=O)N([C@H](C)CO)C[C@@H]2C)cc1`, the Potency entry is “inactive”.
On the same count and under the same terms, with `COc1ccc(CCOC2OC(CO)C(OC(=O)/C=C/c3ccc(O)c(OC)c3)C(O[C@H]3O[C@@H](C)[C@H](O)[C@@H](O)[C@H]3O)C2O)cc1O` (some centres not stated) the entry was “inactive”; with `Cc1nn(Cc2ccc(C(=O)N3N=C(C(F)F)CC3(O)C(F)F)cc2)c(C)c1[N+](=O)[O-]` (configuration not stated), “inactive”.
Still for that read-out and setting: with `FC(F)(F)c1nnc2ccc(N3CCN(c4ccccc4)CC3)nn12` the entry was “inactive”; with `COc1ccccc1NC1=NC(c2ccc(Cl)cc2)N=C(N)N1` (configuration not stated), 20.6 µM (active).
On the same count and under the same terms, with `COc1cc(/C=C(\C#N)c2nc3ccccc3[nH]2)ccc1O` the entry was “inactive”.
Consider `C[C@]12c3[nH]c4ccc(Cl)cc4c3CCN1C(=O)[C@@H](CC(=O)NCCCn1ccnc1)C[C@@H]2C(=O)N1CCOCC1`, for which the Potency result is “inactive”.
Turning to `COc1ccc(NC(=O)CSc2nc3ccccc3c(=O)n2C)cc1`, the Potency result is “inactive”.
Still for that read-out and setting: with `O=C(Nc1cccc(S(=O)(=O)N2CCOCC2)c1)C12CC3CC(CC(C3)C1)C2` the entry was “inactive”; with `O=C(CNC(=O)c1cccnc1)N/N=C/c1cccnc1`, “inactive”.
Same read-out and setting: next, `Cc1ccc(OCC(=O)Nc2ccc(N3CCN(C(=O)c4ccco4)CC3)cc2)c(C)c1`: “inactive”; `COc1ccc(C(=O)N/N=C2\CCS(=O)(=O)c3ccc(F)cc32)cc1OC`: 10.3 µM (active); `O=C(Nc1ccc2ccccc2c1[N+](=O)[O-])c1ccccc1`: “inactive”.
On the same count and under the same terms, with `CC(C)(C)c1ccc(C(=O)NCc2ccco2)cc1` the entry was “inactive”; with `CCS(=O)(=O)Nc1ccc(C2=NN(S(=O)(=O)c3ccc(F)cc3)C(c3ccco3)C2)cc1` (configuration not stated), “inactive”.
As to `COc1ccc(C(=O)COC(=O)CN2C(=O)C3CC=CCC3C2=O)c(OC)c1` (configuration not stated), the Potency result is “inactive”.
The same measure, in the same setting: with `CC12CCC(C(=O)N(NC(=O)c3ccccc3O)C1=O)C2(C)C` (configuration not stated) the figure was 20.6 µM (active).
Same read-out and setting: with `Cc1cc(C)nc(N/N=C/c2ccc([N+](=O)[O-])o2)n1` the entry was “inactive”.
